What was measured:
Assay in all cases: log2 ratio of Biotin-Ahx-Ub-VS probe labelling (fragment/DMSO); higher = less target engagement (more negative = stronger competition), active = hit call of the paper (q ≤ 0.05, log2 ratio ≤ -1)
Conditions in all cases: compound concentration: 200 uM; treatment time: 3 h
ALG13 = target: T1, ALG13 (UniProt Q9NP73)
T1 sequence (whole entry): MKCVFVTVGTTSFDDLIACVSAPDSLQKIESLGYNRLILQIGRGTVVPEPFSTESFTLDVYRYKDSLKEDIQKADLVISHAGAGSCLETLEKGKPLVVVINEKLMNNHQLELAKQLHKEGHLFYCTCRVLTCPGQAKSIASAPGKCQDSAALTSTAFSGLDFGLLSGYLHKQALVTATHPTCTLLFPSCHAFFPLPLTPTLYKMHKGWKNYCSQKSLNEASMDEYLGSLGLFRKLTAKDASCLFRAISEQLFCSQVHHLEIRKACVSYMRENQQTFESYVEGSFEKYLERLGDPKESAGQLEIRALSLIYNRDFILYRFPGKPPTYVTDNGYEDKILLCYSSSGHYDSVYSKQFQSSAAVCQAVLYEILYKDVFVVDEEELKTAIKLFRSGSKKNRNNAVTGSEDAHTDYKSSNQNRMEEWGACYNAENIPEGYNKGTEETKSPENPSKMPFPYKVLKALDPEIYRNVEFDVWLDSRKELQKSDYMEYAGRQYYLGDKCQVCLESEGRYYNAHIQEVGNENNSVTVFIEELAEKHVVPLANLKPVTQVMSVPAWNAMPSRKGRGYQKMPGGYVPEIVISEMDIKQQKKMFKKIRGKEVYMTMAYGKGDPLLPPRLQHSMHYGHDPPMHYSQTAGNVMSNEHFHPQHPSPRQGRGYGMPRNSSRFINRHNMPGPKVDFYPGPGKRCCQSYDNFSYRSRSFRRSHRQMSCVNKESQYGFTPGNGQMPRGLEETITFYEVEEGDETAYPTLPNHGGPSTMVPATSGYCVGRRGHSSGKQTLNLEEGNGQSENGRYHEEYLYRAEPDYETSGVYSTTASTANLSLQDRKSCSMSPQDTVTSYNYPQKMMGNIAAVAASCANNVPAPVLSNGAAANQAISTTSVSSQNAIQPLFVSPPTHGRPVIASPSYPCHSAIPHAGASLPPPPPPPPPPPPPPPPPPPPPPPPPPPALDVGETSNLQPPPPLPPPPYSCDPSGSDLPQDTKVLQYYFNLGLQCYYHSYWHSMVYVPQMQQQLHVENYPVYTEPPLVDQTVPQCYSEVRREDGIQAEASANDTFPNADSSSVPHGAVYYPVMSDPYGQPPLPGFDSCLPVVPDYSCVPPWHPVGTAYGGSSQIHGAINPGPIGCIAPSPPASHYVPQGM
Summary of the method: (§1)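 Global-median-normalised Spectronaut label-free quantities were compared by unpaired t-test, and values are average log2 ratios of fragment over vehicle. Only proteins with ≥2 unique peptides were used. HEK293T lysate (495 µg per sample) was treated in triplicate with fragment at 200 µM or vehicle for 3 h and then with Biotin-Ahx-Ub-VS at 0.5 µM final for 1 h. Labelled DUBs were then NeutrAvidin-enriched, digested with LysC and trypsin, and run by diaPASEF LC-MS/MS.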

ATXN3 = ATXN3 (UniProt P54252)
ATXN3, sequence (P54252 whole entry): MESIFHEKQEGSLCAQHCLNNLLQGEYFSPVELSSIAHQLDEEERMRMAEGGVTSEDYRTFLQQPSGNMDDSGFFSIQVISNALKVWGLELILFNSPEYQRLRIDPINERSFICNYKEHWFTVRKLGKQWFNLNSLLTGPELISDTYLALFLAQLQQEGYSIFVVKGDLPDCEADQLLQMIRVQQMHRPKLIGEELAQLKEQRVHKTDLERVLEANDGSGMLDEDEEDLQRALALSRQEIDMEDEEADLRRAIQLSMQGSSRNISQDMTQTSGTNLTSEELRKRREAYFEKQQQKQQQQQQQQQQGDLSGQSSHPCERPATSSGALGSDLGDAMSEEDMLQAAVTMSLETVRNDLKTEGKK
Summary of the method: as §1

BAP1 = target: T2, BAP1 (UniProt Q92560)
T2 sequence (whole entry): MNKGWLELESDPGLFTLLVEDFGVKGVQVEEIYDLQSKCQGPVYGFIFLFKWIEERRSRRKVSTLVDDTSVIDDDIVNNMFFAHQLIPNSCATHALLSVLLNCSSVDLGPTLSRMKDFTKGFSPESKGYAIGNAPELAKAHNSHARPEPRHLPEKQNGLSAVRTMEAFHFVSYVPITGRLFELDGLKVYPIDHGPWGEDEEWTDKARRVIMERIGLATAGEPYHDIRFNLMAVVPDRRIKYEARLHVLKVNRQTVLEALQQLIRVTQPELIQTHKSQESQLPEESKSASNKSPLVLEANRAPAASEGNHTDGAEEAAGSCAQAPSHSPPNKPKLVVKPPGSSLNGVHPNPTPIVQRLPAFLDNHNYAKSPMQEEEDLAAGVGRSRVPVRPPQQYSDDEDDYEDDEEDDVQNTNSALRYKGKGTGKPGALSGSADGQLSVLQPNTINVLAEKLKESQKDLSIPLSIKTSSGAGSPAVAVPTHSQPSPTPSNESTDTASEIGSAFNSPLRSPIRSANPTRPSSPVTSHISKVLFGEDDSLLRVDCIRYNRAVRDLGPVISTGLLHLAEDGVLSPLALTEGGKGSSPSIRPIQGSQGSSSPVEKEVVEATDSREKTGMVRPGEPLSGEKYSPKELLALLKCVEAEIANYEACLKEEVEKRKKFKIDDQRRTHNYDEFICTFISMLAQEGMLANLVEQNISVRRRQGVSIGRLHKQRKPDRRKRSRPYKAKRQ
Summary of the method: as §1

EIF3F = EIF3F (UniProt O00303)
EIF3F, sequence (O00303 whole entry): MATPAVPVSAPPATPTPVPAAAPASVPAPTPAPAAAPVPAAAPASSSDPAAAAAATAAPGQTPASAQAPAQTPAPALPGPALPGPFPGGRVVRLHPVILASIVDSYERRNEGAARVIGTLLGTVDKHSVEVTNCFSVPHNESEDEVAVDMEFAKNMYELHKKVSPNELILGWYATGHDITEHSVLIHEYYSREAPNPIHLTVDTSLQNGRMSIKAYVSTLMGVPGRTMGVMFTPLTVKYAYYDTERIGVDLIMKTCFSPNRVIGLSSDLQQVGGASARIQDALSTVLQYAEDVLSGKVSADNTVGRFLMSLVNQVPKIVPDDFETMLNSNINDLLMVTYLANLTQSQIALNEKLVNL
Summary of the method: as §1

EIF3H = EIF3H (UniProt O15372)
EIF3H, sequence (O15372 whole entry): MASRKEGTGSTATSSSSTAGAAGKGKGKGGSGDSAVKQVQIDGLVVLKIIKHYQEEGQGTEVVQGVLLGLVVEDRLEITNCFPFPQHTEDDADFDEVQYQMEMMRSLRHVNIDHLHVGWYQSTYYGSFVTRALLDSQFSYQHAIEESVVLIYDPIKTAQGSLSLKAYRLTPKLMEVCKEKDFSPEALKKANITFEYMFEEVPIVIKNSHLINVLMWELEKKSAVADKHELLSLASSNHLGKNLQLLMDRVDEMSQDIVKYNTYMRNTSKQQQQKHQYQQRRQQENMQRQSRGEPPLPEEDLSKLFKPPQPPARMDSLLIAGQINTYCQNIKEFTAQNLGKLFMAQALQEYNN
Summary of the method: as §1

FAM105A = target: T3, FAM105A (UniProt Q9NUU6)
T3 sequence (whole entry): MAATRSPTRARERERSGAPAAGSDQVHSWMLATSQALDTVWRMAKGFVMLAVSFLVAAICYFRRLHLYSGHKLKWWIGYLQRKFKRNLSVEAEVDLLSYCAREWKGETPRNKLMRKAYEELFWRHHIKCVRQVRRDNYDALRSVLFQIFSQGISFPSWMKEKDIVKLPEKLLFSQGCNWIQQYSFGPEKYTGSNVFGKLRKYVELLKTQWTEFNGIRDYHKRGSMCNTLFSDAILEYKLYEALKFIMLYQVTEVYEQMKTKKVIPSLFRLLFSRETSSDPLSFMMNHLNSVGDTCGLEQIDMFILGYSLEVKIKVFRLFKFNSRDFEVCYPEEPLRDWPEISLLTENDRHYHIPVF
Summary of the method: as §1

OTUB1 = OTUB1 (UniProt Q96FW1)
OTUB1, sequence (Q96FW1 whole entry): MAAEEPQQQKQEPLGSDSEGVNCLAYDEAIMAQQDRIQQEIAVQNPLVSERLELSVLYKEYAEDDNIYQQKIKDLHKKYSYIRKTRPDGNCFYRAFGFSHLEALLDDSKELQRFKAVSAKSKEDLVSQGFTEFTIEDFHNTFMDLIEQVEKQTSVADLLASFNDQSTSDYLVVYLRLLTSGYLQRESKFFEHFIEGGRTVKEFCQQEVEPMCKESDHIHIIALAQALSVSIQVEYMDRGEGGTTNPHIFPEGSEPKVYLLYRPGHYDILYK
Summary of the method: as §1

OTUD4 = target: T4, OTUD4 (UniProt Q01804)
T4 sequence (whole entry): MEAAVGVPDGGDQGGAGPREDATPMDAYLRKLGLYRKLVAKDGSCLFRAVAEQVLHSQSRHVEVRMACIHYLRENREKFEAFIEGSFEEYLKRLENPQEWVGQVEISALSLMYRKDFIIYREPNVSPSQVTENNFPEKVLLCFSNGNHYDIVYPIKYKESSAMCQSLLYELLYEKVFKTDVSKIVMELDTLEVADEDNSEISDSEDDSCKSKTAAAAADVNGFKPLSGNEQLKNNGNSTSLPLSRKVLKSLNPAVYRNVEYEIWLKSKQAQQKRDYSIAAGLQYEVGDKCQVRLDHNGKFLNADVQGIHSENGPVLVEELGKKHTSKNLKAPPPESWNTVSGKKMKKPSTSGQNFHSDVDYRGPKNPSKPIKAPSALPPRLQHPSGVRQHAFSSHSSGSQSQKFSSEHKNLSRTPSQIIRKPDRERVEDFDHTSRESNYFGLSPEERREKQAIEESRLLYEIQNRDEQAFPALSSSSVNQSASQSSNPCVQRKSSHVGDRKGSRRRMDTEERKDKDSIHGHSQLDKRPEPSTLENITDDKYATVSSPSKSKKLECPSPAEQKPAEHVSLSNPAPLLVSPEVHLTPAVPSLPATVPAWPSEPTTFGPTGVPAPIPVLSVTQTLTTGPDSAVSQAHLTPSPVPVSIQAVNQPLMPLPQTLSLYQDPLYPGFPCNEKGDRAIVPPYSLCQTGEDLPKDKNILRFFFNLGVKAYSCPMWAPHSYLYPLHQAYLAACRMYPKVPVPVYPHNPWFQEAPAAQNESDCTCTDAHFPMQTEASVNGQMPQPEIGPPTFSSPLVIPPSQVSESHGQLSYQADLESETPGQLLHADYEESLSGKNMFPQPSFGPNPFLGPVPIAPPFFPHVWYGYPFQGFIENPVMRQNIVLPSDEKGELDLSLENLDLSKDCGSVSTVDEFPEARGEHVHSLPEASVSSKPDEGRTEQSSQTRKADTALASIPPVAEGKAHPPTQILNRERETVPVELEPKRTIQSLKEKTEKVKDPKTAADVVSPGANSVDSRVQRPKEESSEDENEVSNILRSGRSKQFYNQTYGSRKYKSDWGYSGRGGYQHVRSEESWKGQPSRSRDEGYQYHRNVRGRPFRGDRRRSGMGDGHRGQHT
Summary of the method: as §1

OTUD5 = target: T5, OTUD5 (UniProt Q96G74)
T5 sequence (whole entry): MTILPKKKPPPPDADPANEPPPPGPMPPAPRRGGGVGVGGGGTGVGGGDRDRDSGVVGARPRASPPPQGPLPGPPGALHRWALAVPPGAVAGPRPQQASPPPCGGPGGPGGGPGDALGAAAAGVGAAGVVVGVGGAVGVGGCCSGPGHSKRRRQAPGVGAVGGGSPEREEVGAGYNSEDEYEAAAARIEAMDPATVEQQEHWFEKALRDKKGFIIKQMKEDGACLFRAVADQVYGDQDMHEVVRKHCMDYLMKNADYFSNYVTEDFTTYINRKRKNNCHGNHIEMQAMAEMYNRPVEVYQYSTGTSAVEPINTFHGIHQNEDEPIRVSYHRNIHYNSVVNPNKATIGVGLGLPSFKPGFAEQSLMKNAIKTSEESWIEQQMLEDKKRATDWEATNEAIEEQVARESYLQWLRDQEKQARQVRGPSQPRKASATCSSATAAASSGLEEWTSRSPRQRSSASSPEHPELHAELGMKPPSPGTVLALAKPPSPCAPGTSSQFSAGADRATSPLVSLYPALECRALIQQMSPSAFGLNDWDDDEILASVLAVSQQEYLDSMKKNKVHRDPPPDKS
Summary of the method: as §1

Measured: log2 ratio of Biotin-Ahx-Ub-VS probe labelling

O=C(CCl)Nc1nnc(CC(F)(F)F)o1
inactive: ALG13 -0.0296 | ATXN3 -0.129 | BAP1 -0.573 | EIF3F -0.0944 | EIF3H 0.23 | FAM105A 0.0181 | OTUB1 0.15 | OTUD4 -0.445 | OTUD5 -0.385

From the supplement of paper PMC11732987, “Enantioselective OTUD7B fragment discovery through chemoproteomics screening and high-throughput optimisation” (Communications Chemistry, 2025)
